# Calls of active or inactive are those of the source. How the source made its calls: active means hit-call score of the fitted dose curve at least 0.9, where 1 is the maximum; inactive means score below 0.9.
# Assay: CCTE_Deisenroth_DEVTOX-GLR_Meso_CellCount: Viability Assessment in CCTE's DevTox GLR-Meso Assay, Deisenroth Lab
# Experimental: CCTE_Deisenroth_DEVTOX-GLR_Meso assay is a cell-based, multiplex-readout assay that uses RUES2-GLR, a human pluripotent cell line, with measurements taken at 48 hours after chemical dosing in a 384-well microplateCCTE_Deisenroth_DEVTOX-GLR_Meso_CellCount is 1 of 4 assay components calculated from the CCTE_Deisenroth_DEVTOX-GLR_Meso assay and it measures cell count. Using fluorescent nuclei staining, gain-of-signal activity can be used to understand changes in cell viability with fluorescent microscopy. It is designed to make measurements of nuclei counts as a surrogate for cell number, as detected with optical fluorescence microscopy by Perkin Elmer Harmony nuclei detection algorithm. To generalize the intended target to other relatable targets, this assay component is annotated to the cell cycle intended target family, where the subfamily is cytotoxicity.Data from the assay component CCTE_Deisenroth_DEVTOX-GLR_Meso_CellCount was analyzed as 1 assay endpoint. The endpoint the percent change in cell count relative to the 0.2% DMSO control in the CCTE_Deisenroth_DEVTOX-GLR_Meso assay. Furthermore, this assay endpoint can be referred to as a primary readout, because this assay has produced multiple assay endpoints where this one serves as a measure of cytotoxicity.
# All assay protocols are aligned to the DevTox GLR-Endo assay workflow. Cells are seeded into 384-well microplates for 24 hours prior to initiating differentiation in defined media for a total duration of 48 hours. A total of two chemical exposures are administered in 24-hour intervals during the 48-hour differentiation period. At the assay termination point, cells are fixed and stained with a fluorescent dye demarcating the nucleus. High-content imaging is used to acquire brightfield and fluorescent channel images across 5 fields per well. Cell identification and mean biomarker fluorescence intensities are calculated with image analysis software to determine the total cell counts for viability assessment and the biomarker expression frequency for each lineage-dependent assay. A typical experimental design tests a 10-point concentration series (1 nM - 200 uM) for 28 compounds in single technical replicate. Assay plate controls include non-differentiated pluripotent cells (baseline control), lineage-specific differentiated cells (differentiation control), and DMSO solvent exposed differentiated cells (solvent control). Experiments typically comprise a minimum of four experimental replicates (n=4).
Structure (SMILES),outcome,AC50
CCCC(CCC)C(=O)O,inactive,
CC(C)(c1ccc(O)cc1)c1ccc(O)cc1,,33.5 µM (active)
CC1(C)S[C@@H]2[C@H](NC(=O)Cc3ccccc3)C(=O)N2[C@H]1C(=O)O,inactive,
Nc1cccc2c1C(=O)N(C1CCC(=O)NC1=O)C2=O (stereo unspecified),inactive,
CC/C(=C(/CC)c1ccc(O)cc1)c1ccc(O)cc1,,2.86 µM (active)
CCN(CC)CCNC(=O)c1c(C)[nH]c(/C=C2\C(=O)Nc3ccc(F)cc32)c1C,,1.18 µM (active)
O=C1CCC(N2C(=O)c3ccccc3C2=O)C(=O)N1 (stereo unspecified),inactive,
Nc1nc2ncc(CNc3ccc(C(=O)N[C@@H](CCC(=O)O)C(=O)O)cc3)nc2c(=O)[nH]1,inactive,
CS(=O)(=O)OCCCCOS(C)(=O)=O,,57.8 µM (active)
CC1=C(/C=C/C(C)=C/C=C/C(C)=C\C(=O)O)C(C)(C)CCC1,,18.6 µM (active)
O=C1NS(=O)(=O)c2ccccc21,inactive,
CC1=C(/C=C/C(C)=C/C=C/C(C)=C/C(=O)O)C(C)(C)CCC1,,18.5 µM (active)
O=C1NC(=O)C(c2ccccc2)(c2ccccc2)N1,,100 µM (active)
CN(Cc1cnc2nc(N)nc(N)c2n1)c1ccc(C(=O)N[C@@H](CCC(=O)O)C(=O)O)cc1,inactive,
O=c1[nH]cc(F)c(=O)[nH]1,,4.95 µM (active)
CC(=O)Nc1ccc(O)cc1,inactive,
